In the library only some 7.7% were active in any assay of this set; here they are far more common.
FMDV antiviral – blocks foot and mouth disease virus | FMDV antiviral cell-based qHTS | Potency, µM (series often up to 57.9 µM), for inactives: top-dose activity change, negative = inhibition, most hits filed as inhibitors | actives 1.2% (n = 410,000); calls by dose curve; tested in HEK293T cells; also: read-out not given here; potency is read from the fitted curve at half-maximal effect; nearly all actives have a fitted effect of over 45% in size
FBPA Giardia inh – Giardia lamblia aldolase inhibition | Potency, µM (top dose mostly 59.6 µM), without a hit: at the highest dose activity, negative = inhibition, hits mostly inhibitors | actives 0.71% (n = 290,000) | A8B2U2 | purified Giardia FBPA; also: potency is read from the fitted curve at half-maximal effect; nearly all actives have a fitted effect of over 55% in size
Target sequence (A8B2U2 whole entry, looked up): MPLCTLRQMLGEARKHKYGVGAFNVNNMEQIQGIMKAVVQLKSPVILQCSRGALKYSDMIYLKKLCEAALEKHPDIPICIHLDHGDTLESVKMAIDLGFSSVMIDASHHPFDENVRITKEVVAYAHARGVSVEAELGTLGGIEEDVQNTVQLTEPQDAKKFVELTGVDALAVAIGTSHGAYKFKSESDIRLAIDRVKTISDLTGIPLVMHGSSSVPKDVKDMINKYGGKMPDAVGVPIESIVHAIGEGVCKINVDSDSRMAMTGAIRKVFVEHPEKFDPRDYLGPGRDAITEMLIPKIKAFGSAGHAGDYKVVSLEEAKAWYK
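Giardia FBPA (40 nM reagent) was preincubated 10 min at RT with compound (up to 57.5 uM final), then substrate plus GAPDH/TPI/NAD/arsenate coupling system with diaphorase/resazurin was added; resorufin fluorescence (525/598 nm) was read after 20 min.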
Sm TGR block – inhibitors of Schistosoma mansoni thioredoxin glutathione reductase; Q962Y6; purified TGR, DTNB reduction, TNB absorbance 405 nm; Potency, µM (highest dose often 114 µM), for inactives: top-dose activity change, negative = inhibition, hits mostly inhibitors; actives 3% (n = 360,000); also: potency is read from the fitted curve at half-maximal effect; nearly all actives have a fitted effect of over 60% in size
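First, TGR (20 nM dispensed) and NADPH were mixed with compound. Second, a 15 min room-temperature incubation followed. Third, further NADPH and then DTNB were added to start the reaction. Finally, TNB absorbance was monitored kinetically.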
RE007 growth inh – less growth of the S. pombe RE007 Vpr strain; S. pombe RE007 Vpr strain, BacTiter-Glo ATP luminescence, 24 h; Potency, µM (doses to about 92.2 µM), for the others: at the highest dose activity change, negative = less growth, most hits filed as inhibitors; actives 0.21% (n = 360,000); AID 651644; active = well fitted falling curve with a large enough effect; inconclusive = small, poorly fitted or top-dose-only effect; inactive = no such curve, though single readings can be large or run the other way; also: potency is read from the fitted curve at half-maximal effect; nearly all actives have a fitted effect of over 50% in size
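Fission yeast RE007 carrying one integrated HIV-1 vpr copy, seeded at OD 0.01 in PMG+AL medium with 23 nL pinned compound. Grown 24 h at 30 degrees; viability read by BacTiter-Glo luminescence after 5 min.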
HCMV antiviral – human cytomegalovirus inhibition; HFF cells, HCMV-luciferase reporter, 72 h; active compounds read low; activity change, negative = inhibition, % at 57.5 µM; actives 4.5% (n = 410,000); AID 1259415; in the data active = activity change below about -60%; inconclusive = no clear call, values can overlap the other calls; inactive = above about -39%
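Inhibition of viral replication was scored as loss of reporter luminescence in HFFs infected with HCMV-luciferase (MOI 1 PFU/cell) for 72 h; compounds tested at 2 doses, normalized to buffer and Salinomycin controls.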
TbPYK inhibitor – blocks Trypanosoma brucei pyruvate kinase | Q57TT1 | TbPYK enzyme, Kinase-Glo Plus ATP luminescence, 45 min | Potency, µM (series often up to 76.8 µM), for the others: top-dose activity, negative = inhibition, actives largely listed as inhibitors | actives 0.12% (n = 410,000); also: potency is read from the fitted curve at half-maximal effect; nearly all actives have a fitted effect of over 50% in size
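Screened from lowest to highest concentration, compounds were pinned into TbPYK/substrate mixtures, and ADP (130 uM final) was added. Plates sat at room temperature for 45 min prior to Kinase-Glo Plus detection by luminescence.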
* hit, by the source's call; ? = inconclusive; · = no result shown. Unless noted, calls follow the shape of the dose curve; as a rule, active = well fitted curve in the direction sought with a large enough effect; inconclusive = small, poorly fitted or top-dose-only effect, or another doubt; inactive = no such curve, though single readings can be large; an effect the other way counts as inactive or inconclusive. % is scaled to controls: 0 for no effect and ±100 for the full control effect.

SMILES | FMDV antiviral | FBPA Giardia inh | Sm TGR block | RE007 growth inh | HCMV antiviral | TbPYK inhibitor
CCOC(=O)N1CCC(NS(=O)(=O)c2ccccc2)CC1 | 0% | 0% | 45µM* | 3% | 11 | 1%
Cn1nnnc1SCCNCc1ccccc1OCc1ccc(Cl)cc1Cl | ? | · | 9% | · | -39 | 10%
O=C1C=CC(=Nc2ccc(F)cc2)O1 | -9% | · | · | 5µM* | -16 | ?
O=C(/C=C/c1ccco1)NC(=S)Nc1ccc(N2CCOCC2)c(Cl)c1 | -9% | -8% | 40µM* | -5% | 44 | -1%
O=[N+]([O-])c1ccc(O)c(/C=N/Nc2ncnc3c2cnn3-c2ccccc2)c1 | 27% | -23% | 1% | -9% | -99* | 0%
O=c1oc2c(CN3CCOCC3)c(O)ccc2c2c1CCCC2 | -17% | -3% | 79µM* | -10% | -27 | 0%
Cc1cc([N+](=O)[O-])c2ccccc2[n+]1[O-] | ? | ? | 13µM* | 14µM* | · | -1%
Cc1c(CCC(=O)NCc2cccc(Cl)c2)c(=O)oc2c(C)c(O)ccc12 | 7% | · | 10% | · | ? | 3%
CCN(Cc1ccccc1)C(=O)C1CCC(CNS(=O)(=O)c2ccc3c(c2)CCCC(=O)N3)CC1 (stereo unspecified) | ? | · | -5% | · | -8 | -3%
CC[C@H](C)[C@H](NC(=O)[C@H](Cc1ccc(O)cc1)NC(=O)[C@@H](NC(=O)[C@H](CCCN=C(N)N)NC(=O)[C@@H](N)CC(=O)O)C(C)C)C(=O)N[C@@H](Cc1cnc[nH]1)C(=O)N1CCC[C@H]1C(=O)N[C@@H](Cc1ccccc1)C(=O)N[C@@H](Cc1cnc[nH]1)C(=O)N[C@@H](CC(C)C)C(=O)O | · | -8% | · | · | · | ·
COc1ccc(-c2cc(C(F)(F)F)nc(SCC(=O)NCCc3ccccc3)n2)cc1OC | -4% | · | 0% | · | 2 | 3%
Cc1nc(N2CCCC2)c2c(C(=O)Nc3ccc(C)c(Cl)c3)c(C)oc2n1 | -9% | · | 6% | · | -13 | 4%
Cc1ccc(C(O)(COC(=O)C(C)C)COC(=O)C(C)C)c(O)c1 | -11% | -10% | 35µM* | -9% | -7 | -4%
N#Cc1c(NCc2ccccc2)ccnc1NCc1cccnc1 | -15% | 5% | -2% | 1% | -80* | -16%
CC(C)c1cc(C(=O)NCc2ccccc2)no1 | 51% | · | 11% | · | 69 | -2%
CS(=O)(=O)c1ccc(-c2cccc3c2OC(CNC(=O)c2ccnc(Cl)c2)C3)cc1 (stereo unspecified) | -23% | · | · | · | · | ·
Cc1cc(NC(=O)CN(C)S(=O)(=O)c2ccc3c(c2)CCCC(=O)N3)ccc1Br | ? | · | -1% | · | ? | -5%
Cc1cc(C(=O)NCc2nc(-c3ccccc3NC(=O)C3CCCO3)oc2C)nc(C)n1 (stereo unspecified) | -3% | · | · | · | · | ·
COc1cc(CN2CCCC(n3cc(C(=O)N4CCCCC4)nn3)C2)cc(OC)c1OC (stereo unspecified) | -9% | · | · | · | · | ·

Screening data (PubChem)
